The panel holds about 83,000 compounds, 20% with a hit somewhere; the sample as a whole holds those more often.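 Step 1: grow cells in 96-well plates. Step 2: add test compound at a single concentration. Step 3: incubate 48 h. Step 4: record percent growth.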 Values without a mark were called inactive. The source made the active and inactive calls. The calls were made as follows: active = growth percent below 10; inactive = the rest.

Test systems include NCI-H23 lung; NCI-H226 lung; NCI-H322M lung; HOP-62 NSCLC; NCI-H460 lung; HOP-92 NSCLC; NCI-H522 lung; A549/ATCC NSCLC; 786-0 renal; COLO 205 colon; DU-145 prostate; MALME-3M melanoma; MDA-MB-231 breast; RXF 393 renal; SF-268 CNS; SF-295 CNS; SF-539 CNS; UACC-257 melanoma; M14 melanoma; K-562 leukemia.
Assay in all cases: NCI-60 one-dose screen, 48 h (100 = growth as untreated, 0 = no growth, -100 = all killed)
What all share (conditions): 10 µM unless noted

As to `COc1ccc(/C=C\c2cc(OC)c(OC)c(OC)c2)cc1NC(=O)/C=C/c1ccc(OC)c(OC)c1`, the growth in the assay on NCI-H23 lung is 0.102% (active); in the assay with NCI-H226 lung, 35.9%; with NCI-H322M lung, 68.2%; with HOP-62 NSCLC, 39.5%; in the assay with NCI-H460 lung, 22%; with HOP-92 NSCLC, 115%. Besides, the growth in the assay on NCI-H522 lung was 11.1%; with A549/ATCC NSCLC, 41.7%; with 786-0 renal, 35.7%; with COLO 205 colon, -4.78% (active); in the assay on DU-145 prostate, 15.9%; with MALME-3M melanoma, 51.7%. Further, the growth is 58.6% with MDA-MB-231 breast; -15.1% (active) in the assay on RXF 393 renal; 41.7% in the assay on SF-268 CNS; 5.37% (active) in the assay on SF-295 CNS; 2.69% (active) with SF-539 CNS; 73.9% with UACC-257 melanoma. For the same compound, the growth in the assay on M14 melanoma is 23.4%.

For `CCCCN(CCCC)P(=O)(Oc1ccccc1)Oc1ccccc1`, the growth is 53.7% with NCI-H23 lung; 73.9% in the assay with NCI-H226 lung; 85.1% in the assay with NCI-H322M lung; 85.8% in the assay with HOP-62 NSCLC; 59.9% in the assay on NCI-H460 lung; 48.3% in the assay on HOP-92 NSCLC. For the same compound, the growth with NCI-H522 lung is 37.9%; with A549/ATCC NSCLC, 49%; with 786-0 renal, 75%; with COLO 205 colon it was 75.2%; in the assay with K-562 leukemia it was 46.2%; with MALME-3M melanoma it was 119%. Moreover, the growth was 69.3% in the assay with MDA-MB-231 breast; 55.8% in the assay with RXF 393 renal; 84% in the assay with SF-268 CNS; 64.5% in the assay on SF-295 CNS; 100% with SF-539 CNS; 70.4% in the assay on UACC-257 melanoma. The growth with M14 melanoma was 52.3%.

Regarding `CNCc1cccnc1`, the growth was 104% in the assay on NCI-H23 lung; 101% with NCI-H226 lung; 113% in the assay with NCI-H322M lung; 114% with HOP-62 NSCLC; 114% in the assay with NCI-H460 lung; 108% with HOP-92 NSCLC. In addition, the growth is 84.2% in the assay on NCI-H522 lung; 97.6% in the assay on A549/ATCC NSCLC; 107% in the assay with 786-0 renal; 122% in the assay on COLO 205 colon; 111% with DU-145 prostate; 124% in the assay with MALME-3M melanoma. In addition, the growth is 126% in the assay with MDA-MB-231 breast; 121% in the assay with RXF 393 renal; 104% with SF-268 CNS; 95.5% with SF-295 CNS; 112% in the assay on SF-539 CNS; 105% with UACC-257 melanoma. Also, the growth in the assay with M14 melanoma is 117%.

`O=C(O)C(Cl)(Cl)C(F)(F)F`: the growth with NCI-H23 lung is 100%; with NCI-H226 lung it was 106%; with NCI-H322M lung, 106%; in the assay with HOP-62 NSCLC, 111%; with NCI-H460 lung, 102%; with HOP-92 NSCLC it was 95.1%. In addition, the growth with NCI-H522 lung is 102%; with A549/ATCC NSCLC it was 106%; in the assay with 786-0 renal, 99.1%; in the assay with COLO 205 colon it was 124%; with DU-145 prostate, 108%; with MALME-3M melanoma, 105%. Further, the growth is 102% with MDA-MB-231 breast; 99.3% in the assay with SF-268 CNS; 99.9% in the assay with SF-295 CNS; 102% in the assay with SF-539 CNS; 105% in the assay with UACC-257 melanoma; 105% in the assay with M14 melanoma.

In the case of `COC(=O)[C@@H](NC(=O)c1cn(CCC2CCCCC2)c2ccccc12)C(C)(C)C`, the growth in the assay with NCI-H23 lung is 76.4%; in the assay on NCI-H226 lung it was 58.6%; in the assay with NCI-H322M lung it was 83.7%; in the assay on HOP-62 NSCLC, 61.8%; in the assay on NCI-H460 lung it was 79.3%; in the assay with HOP-92 NSCLC it was 63.4%. Further, the growth with NCI-H522 lung was 63.7%; in the assay on A549/ATCC NSCLC, 64.8%; with 786-0 renal, 73.5%; in the assay on COLO 205 colon, 96.4%; in the assay on DU-145 prostate, 81.7%; in the assay with MALME-3M melanoma, 106%. For the same compound, the growth in the assay with MDA-MB-231 breast was 70.1%; in the assay with RXF 393 renal it was 83.9%; with SF-268 CNS it was 68.5%; in the assay on SF-295 CNS it was 60.2%; in the assay on SF-539 CNS it was 88.1%; in the assay on UACC-257 melanoma, 73%. Further, the growth with M14 melanoma was 59.4%.

Turning to `COc1cccc2c1c(C(=O)C(=O)Nc1ccn[nH]1)cn2Cc1ccc(F)cc1`, the growth with NCI-H23 lung is 96.4%; in the assay with NCI-H226 lung, 76.4%; in the assay with NCI-H322M lung it was 97.8%; in the assay on HOP-62 NSCLC it was 103%; in the assay on NCI-H460 lung, 77.6%; in the assay with HOP-92 NSCLC it was 87%. Moreover, the growth was 96.8% in the assay on NCI-H522 lung; 86.3% in the assay on A549/ATCC NSCLC; 92.4% with 786-0 renal; 103% with COLO 205 colon; 104% with DU-145 prostate; 112% in the assay with MALME-3M melanoma. Moreover, the growth with MDA-MB-231 breast was 109%; in the assay with RXF 393 renal, 99.8%; in the assay with SF-268 CNS, 100%; with SF-295 CNS, 143%; in the assay on SF-539 CNS, 99.5%; with UACC-257 melanoma, 104%. In addition, the growth in the assay on M14 melanoma was 101%.

As for `CC[C@H](C)[C@@H]1OC(=O)C(C)(C)[C@H](O)[C@H](Cc2ccccc2)OC(=O)[C@H](C(C)C)OC(=O)[C@@H](NC(=O)c2cccc(NC=O)c2O)[C@@H](C)OC1=O`, the growth is 36.4% in the assay with NCI-H23 lung; 51.2% with NCI-H226 lung; 78.9% in the assay with NCI-H322M lung; 45% with HOP-62 NSCLC; 19% in the assay on NCI-H460 lung; 68% in the assay on HOP-92 NSCLC. Moreover, the growth is 38.9% in the assay on NCI-H522 lung; 49.5% in the assay on A549/ATCC NSCLC; 64.5% with 786-0 renal; 43.6% in the assay with COLO 205 colon; 62.7% in the assay on DU-145 prostate; 77.4% in the assay with MALME-3M melanoma. Also, the growth in the assay on MDA-MB-231 breast was 59.1%; in the assay with RXF 393 renal it was 87.1%; in the assay with SF-268 CNS, 62.1%; in the assay with SF-295 CNS, 28%; in the assay with SF-539 CNS, 52.8%; with UACC-257 melanoma it was 32.3%. The growth in the assay with M14 melanoma was 62.8%.

With `Cc1cc(N(CCCl)CCCl)ccc1C=Nc1cccnc1`, the growth in the assay on NCI-H23 lung was 56.6%; with NCI-H226 lung, -45.2% (active); with NCI-H322M lung, 108%; in the assay on HOP-62 NSCLC, 60.4%; in the assay on NCI-H460 lung it was 26.5%; in the assay with HOP-92 NSCLC it was 44.8%. Besides, the growth in the assay on NCI-H522 lung was 87.3%; with A549/ATCC NSCLC it was 67.9%; in the assay on 786-0 renal, 63%; in the assay on COLO 205 colon, 76.7%; with K-562 leukemia, 63.1%; with MALME-3M melanoma, 62%. The growth in the assay on MDA-MB-231 breast was 98.4%; with RXF 393 renal, 59.7%; with SF-268 CNS, 80.4%; in the assay on SF-295 CNS, 36.7%; with SF-539 CNS, 53.5%; in the assay with UACC-257 melanoma it was 61.8%. Moreover, the growth with M14 melanoma is 79.5%.

The record behind these values is PubChem BioAssay (NCI).
